Laboratory results taken from PubChem BioAssay (EPA / NIEHS).
Activity calls are given as the source filed them. The calls were made as follows: active = hit-call score of the fitted dose curve at least 0.9, where 1 is the maximum; inactive = score below 0.9.

Experiments:
Details in all cases: mRNA level, 48 h; actives raise or lower the signal
[1] = read-out: Glutamate-cysteine ligase catalytic (GCLC), GCLC (gene 2729); test: LTEA_HepaRG_GCLC: Life Technologies and Expression Analysis (LTEA) Assay for Glutamate-cysteine ligase catalytic (GCLC) using HepaRG (AID 2283498)
Procedure, shortened: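 Read-out is GCLC transcript level by Fluidigm-based TaqMan qRT-PCR, normalized to three housekeeping genes and fitted in both directions relative to 0.5% DMSO. Human HepaRG cells received chemicals for 48 h, up to 100 uM.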

[2] = read-out: growth arrest and DNA damage 45 (GADD45G), GADD45G (gene 10912); test: LTEA_HepaRG_GADD45G: Life Technologies and Expression Analysis (LTEA) Assay for growth arrest and DNA damage 45 (GADD45G) using HepaRG (AID 2283499)
Procedure, shortened: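 Differentiated human HepaRG cells in serum-free induction medium were exposed for 48 h to 8 half-log concentrations up to 100 uM in 0.5% DMSO, in duplicate. GADD45G mRNA was measured by TaqMan qRT-PCR, normalised to ACTB, GAPDH and POLR2A, and fitted bidirectionally against DMSO.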

[3] = read-out: Glutamate-cysteine ligase regulatory (GCLM), GCLM (gene 2730); test: LTEA_HepaRG_GCLM: Life Technologies and Expression Analysis (LTEA) Assay for Glutamate-cysteine ligase regulatory (GCLM) using HepaRG (AID 2283500)
Procedure, shortened: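 Human liver HepaRG cultures receive test chemicals for 48 hours at up to 100 uM in 0.5% DMSO. GCLM expression is measured by qRT-PCR and analysed for increases or decreases against vehicle.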

[4] = read-out: Glutathione S-transferase M3 (GSTM3), GSTM3 (gene 2947); test: LTEA_HepaRG_GSTM3: Life Technologies and Expression Analysis (LTEA) Assay for Glutathione S-transferase M3 (GSTM3) using HepaRG (AID 2283501)
Procedure, shortened: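 Differentiated HepaRG cells in serum-free induction medium were exposed in duplicate for 48 h to 8 half-log concentrations up to 100 uM in 0.5% DMSO. GSTM3 mRNA was measured by TaqMan qRT-PCR, normalized to ACTB/GAPDH/POLR2A, and fitted bidirectionally versus DMSO.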

[5] = read-out: Heat shock 70 kDa protein 1 (HSPA1A), gene 3303; test: LTEA_HepaRG_HSPA1A: Life Technologies and Expression Analysis (LTEA) Assay for Heat shock 70 kDa protein 1 (HSPA1A) using HepaRG (AID 2283502)
Procedure, shortened: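 HSPA1A induction in human HepaRG liver cells is measured after 48 h of chemical treatment (100 uM maximum, 0.5% DMSO vehicle). Expression comes from qRT-PCR normalized to endogenous controls.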

[6] = read-out: Hypoxia-inducible factor 1-alpha (Homo sapiens) (UniProt Q16665); test: LTEA_HepaRG_HIF1A: Life Technologies and Expression Analysis (LTEA) Assay for Hypoxia-inducible factor 1 (HIF1A) Trancription factor using HepaRG (AID 2283503);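 also: HIF1A transcript by TaqMan qRT-PCR normalized to ACTB GAPDH and POLR2A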
Procedure, shortened: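 HepaRG, 48 h exposure, 8-pt half-log series from 100 uM, 0.5% DMSO vehicle, duplicates. Readout: HIF1A transcript by qRT-PCR (Fluidigm array), housekeeping-normalised. Bidirectional curve fit vs DMSO baseline.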

[7] = read-out: 3-Hydroxy-3-Methylglutaryl-CoA Synthase 2 (HMGCS2), HMGCS2 (gene 3158); test: LTEA_HepaRG_HMGCS2: Life Technologies and Expression Analysis (LTEA) Assay for 3-Hydroxy-3-Methylglutaryl-CoA Synthase 2 (HMGCS2) using HepaRG (AID 2283504)
Procedure, shortened: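 Differentiated human HepaRG cells were exposed in duplicate for 48 h in serum-free induction medium to eight concentrations (top 100 uM, half-log steps, 0.5% DMSO). HMGCS2 mRNA was quantified by TaqMan qRT-PCR, normalised to ACTB, GAPDH and POLR2A, then fitted bidirectionally against DMSO.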

[8] = read-out: HGF (gene 3082); test: LTEA_HepaRG_HGF: Life Technologies and Expression Analysis (LTEA) Assay for Hepatocyte Growth Facto (HGF) using HepaRG (AID 2283505)
Procedure, shortened: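 Differentiated human HepaRG cells in serum-free induction medium were exposed in duplicate for 48 h to eight concentrations (top 100 uM, half-log steps, 0.5% DMSO). HGF mRNA was quantified by qRT-PCR, normalized to ACTB, GAPDH and POLR2A.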

[9] = read-out: Insulin-like growth factor-binding protein 1 (IGFBP1), IGFBP1 (gene 3484); test: LTEA_HepaRG_IGFBP1: Life Technologies and Expression Analysis (LTEA) Assay for Insulin-like growth factor-binding protein 1 (IGFBP1) using HepaRG (AID 2283508)
Procedure, shortened: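 Differentiated human HepaRG cells in serum-free induction medium were exposed in duplicate for 48 h to eight concentrations, top 100 uM with half-log dilutions, in 0.5% DMSO. Transcript levels came from qRT-PCR normalised to ACTB, GAPDH and POLR2A, fitted bidirectionally against DMSO.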

[10] = read-out: Interleukin 6 (IL6), IL6 (gene 3569); test: LTEA_HepaRG_IL6: Life Technologies and Expression Analysis (LTEA) Assay for Interleukin 6 (IL6) using HepaRG (AID 2283509)
Procedure, shortened: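 HepaRG, ~100,000 cells/well, 48 h pre-culture; serum-free induction medium; cmpd 8-pt half-log from 100 uM, 0.5% DMSO, duplicate, 48 h. Lysis in RLT, TaqMan qRT-PCR; gain or loss vs DMSO.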

[11] = read-out: Interleukin 6 Receptor (IL6R), IL6R (gene 3570); test: LTEA_HepaRG_IL6R: Life Technologies and Expression Analysis (LTEA) Assay for Interleukin 6 Receptor (IL6R) using HepaRG (AID 2283510)
Procedure, shortened: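 Concentration-response in human liver HepaRG cells: eight concentrations from 100 uM downward by half-logs, 48 h exposure, 0.5% DMSO vehicle. IL6R mRNA change measured by qRT-PCR and fitted in both directions relative to vehicle.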

[12] = read-out: Potassium channel subfamily K member 1 (KCNK1), KCNK1 (gene 3775); test: LTEA_HepaRG_KCNK1: Life Technologies and Expression Analysis (LTEA) Assay for Potassium channel subfamily K member 1 (KCNK1) using HepaRG (AID 2283511)
Procedure, shortened: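 Gain or loss of KCNK1 mRNA is the read-out, quantified by qRT-PCR against three housekeeping genes after 48 h chemical treatment of human HepaRG liver cells. Concentrations ran from 100 uM downward in half-log steps, vehicle 0.5% DMSO.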

[13] = read-out: Keratin 19 (KRT19), KRT19 (gene 3880); test: LTEA_HepaRG_KRT19: Life Technologies and Expression Analysis (LTEA) Assay for Keratin 19 (KRT19) using HepaRG (AID 2283512)
Procedure, shortened: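 Differentiated human HepaRG cells, plated 48 h, were exposed in duplicate for 48 h in serum-free induction medium to eight half-log concentrations up to 100 uM in 0.5% DMSO. KRT19 mRNA was quantified by qRT-PCR, normalized to ACTB, GAPDH and POLR2A, and fitted bidirectionally versus DMSO.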

[14] = read-out: JUN Transcription Factor, JUN (gene 3725); test: LTEA_HepaRG_JUN: Life Technologies and Expression Analysis (LTEA) Assay for JUN Transcription Factor using HepaRG (AID 2283513)
Procedure, shortened: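 Human HepaRG liver cells receive test chemicals in 0.5% DMSO for 48 h across an eight-point range topping at 100 uM. Expression changes in JUN are scored in both directions against the DMSO vehicle.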

[15] = read-out: Lipase C (LIPC), LIPC (gene 3990); test: LTEA_HepaRG_LIPC: Life Technologies and Expression Analysis (LTEA) Assay for Lipase C (LIPC) using HepaRG (AID 2283514)
Procedure, shortened: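 Read-out is LIPC transcript level by TaqMan qRT-PCR, normalized to three housekeeping genes, after 48 h chemical treatment of human HepaRG liver cells. Curves span eight concentrations topping at 100 uM; activity in either direction scored relative to 0.5% DMSO.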

[16] = read-out: Lipoprotein lipase (LPL), LPL (gene 4023); test: LTEA_HepaRG_LPL: Life Technologies and Expression Analysis (LTEA) Assay for Lipoprotein lipase (LPL) using HepaRG (AID 2283515)
Procedure, shortened: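 Read-out is LPL transcript level by qRT-PCR, normalized to three housekeeping genes and fitted bidirectionally against the DMSO control. Human HepaRG cells received chemicals for 48 h at up to 100 uM.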

[17] = read-out: MicroRNA 122 (MIR122), gene 406906; test: LTEA_HepaRG_MIR122: Life Technologies and Expression Analysis (LTEA) Assay for MicroRNA 122 (MIR122) using HepaRG (AID 2283516); also: the transcript read is the microRNA miR-122
Procedure, shortened: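 HepaRG, 48 h exposure, 8-pt half-log from 100 uM, 0.5% DMSO; TaqMan qRT-PCR; bidirectional fit vs DMSO.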

[18] = read-out: matrix metalloproteinase-10 (MMP10), MMP10 (gene 4319); test: LTEA_HepaRG_MMP10: Life Technologies and Expression Analysis (LTEA) Assay for matrix metalloproteinase-10 (MMP10) using HepaRG (AID 2283517)
Procedure, shortened: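 Gain or loss of MMP10 mRNA is fitted relative to the 0.5% DMSO vehicle. The human hepatic line HepaRG receives a 48-hour serum-free exposure, in duplicate, with a maximum concentration of 100 uM.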

[19] = read-out: Insulin Like Growth Factor 1 (IGF1), IGF1 (gene 3479); test: LTEA_HepaRG_IGF1: Life Technologies and Expression Analysis (LTEA) Assay for Insulin Like Growth Factor 1 (IGF1) using HepaRG (AID 2283506)
Procedure, shortened: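 Using human HepaRG liver cells, IGF1 transcript induction or suppression is measured 48 h after dosing across eight concentrations capped at 100 uM. Values derive from bidirectional concentration-response fitting with DMSO as baseline.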

[20] = read-out: Intercellular Adhesion Molecule 1 (ICAM1), ICAM1 (gene 3383); test: LTEA_HepaRG_ICAM1: Life Technologies and Expression Analysis (LTEA) Assay for Intercellular Adhesion Molecule 1 (ICAM1) using HepaRG (AID 2283507)
Procedure, shortened: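 Differentiated HepaRG cells in serum-free induction medium were exposed in duplicate for 48 h to eight half-log concentrations up to 100 uM in 0.5% DMSO. Transcript levels were measured by qRT-PCR normalized to ACTB, GAPDH and POLR2A; bidirectional fits relative to DMSO.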

Measured: outcome

Hypoxia-inducible factor 1-alpha (Homo sapiens), sequence (Q16665 whole entry, looked up): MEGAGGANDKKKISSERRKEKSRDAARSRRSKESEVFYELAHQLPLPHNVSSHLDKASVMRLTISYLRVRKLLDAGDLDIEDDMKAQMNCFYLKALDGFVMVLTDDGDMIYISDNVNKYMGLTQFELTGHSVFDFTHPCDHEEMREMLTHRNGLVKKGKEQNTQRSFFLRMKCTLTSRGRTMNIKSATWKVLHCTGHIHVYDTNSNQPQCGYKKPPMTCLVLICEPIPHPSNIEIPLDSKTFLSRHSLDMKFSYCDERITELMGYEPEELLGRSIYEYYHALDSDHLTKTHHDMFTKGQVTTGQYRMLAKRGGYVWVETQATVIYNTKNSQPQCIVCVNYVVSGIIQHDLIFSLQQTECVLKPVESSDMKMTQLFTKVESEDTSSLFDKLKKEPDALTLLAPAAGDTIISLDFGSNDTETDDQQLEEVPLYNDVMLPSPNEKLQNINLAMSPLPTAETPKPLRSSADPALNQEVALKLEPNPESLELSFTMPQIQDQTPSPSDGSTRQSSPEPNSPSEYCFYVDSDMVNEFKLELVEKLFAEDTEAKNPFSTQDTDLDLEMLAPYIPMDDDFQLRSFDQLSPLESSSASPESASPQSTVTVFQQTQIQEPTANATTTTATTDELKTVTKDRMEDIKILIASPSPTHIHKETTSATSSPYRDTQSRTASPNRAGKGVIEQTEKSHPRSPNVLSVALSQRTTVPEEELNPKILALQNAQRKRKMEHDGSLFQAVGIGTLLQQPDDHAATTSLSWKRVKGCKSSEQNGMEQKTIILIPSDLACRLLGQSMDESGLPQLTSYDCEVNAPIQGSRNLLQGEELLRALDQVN

c1ccc2c(c1)Cc1ccccc1-2
not listed: [19] | [20]
inactive: all other assays above

CCOC(=O)CC(O)(CC(=O)OCC)C(=O)OCC
not listed: [6] | [20]
inactive: all other assays above

O=C(O)c1ccccc1C(c1ccc(O)cc1)c1ccc(O)cc1
not listed: [6]
inactive: all other assays above

CCCCCCC(=O)O
not listed: [6]
inactive: all other assays above

ClC1=C(Cl)C(Cl)(Cl)C(Cl)=C1Cl
not listed: [19] | [20]
inactive: all other assays above

CCCCCCCCCCCCN1CCCC1=O
not listed: [20]
inactive: all other assays above
